The record followed here is PubChem BioAssay (NCATS).

Values joined by “and” are separate entries in the source; they are usually repeats but may differ in a detail not shown here. Equal entries are not always repeated. Unmarked numbers belong to inactive results. Records with an inconclusive call do not appear. Active and inactive are the calls of the source. Unless noted, the call rests on the fitted dose curve; in most records, active means well fitted curve in the direction sought with a large enough effect; inconclusive means small, poorly fitted or top-dose-only effect, or another doubt; inactive means no such curve, though single readings can be large; an effect the other way counts as inactive or inconclusive.

One assay has as its system C33A. Kind of assay: Primary qHTS to identify gynecologic anti-cancer compounds using libraries of approved drugs and bioactive compounds (AID 1345084). Further: nearly all actives have a fitted effect of over 55% in size. Further: potency means the concentration at half of the fitted maximal effect. Particulars: Gynecologic cancer cell panel viability, ATPlite luminescence, 48 h; series mostly up to 57.5 µM. The method, boiled down: (§1)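 Luminescence from the ATPlite ATP-monitoring reagent indicates viable cell number; lower signal means cytotoxicity. Cells received compound 16 h after seeding and were exposed for 48 h across five concentrations.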

The test system of the next assay is CAOV3. The assay is described as above. The conditions noted are these: Gynecologic cancer cell panel viability, ATPlite luminescence, 48 h; series mostly up to 57.5 µM. The method, boiled down: as §1
The test system of the next assay is CASKI. The assay is described as above. Particulars: Gynecologic cancer cell panel viability, ATPlite luminescence, 48 h; series mostly up to 57.5 µM. The method, boiled down:
as §1
Background: ATP-based viability assays read luminescence as a measure of living cells.

In a further assay the test system is Es-2. The description is as above. The conditions noted are these: Gynecologic cancer cell panel viability, ATPlite luminescence, 48 h; series mostly up to 57.5 µM. The method in brief:
as §1

In the next assay the test system is HeLa. The description is as above. The conditions noted are these: Gynecologic cancer cell panel viability, ATPlite luminescence, 48 h; series mostly up to 57.5 µM. The method in brief: as §1
The test system of another assay is Hek293T. Described as above. Particulars: Gynecologic cancer cell panel viability, ATPlite luminescence, 48 h, control line for the selectivity index; series mostly up to 57.5 µM. The method, boiled down: as §1
The next assay concerns JEG-3. The description is as above. The conditions noted are these: Gynecologic cancer cell panel viability, ATPlite luminescence, 48 h; series mostly up to 57.5 µM. The method in brief: as §1
For a further assay, the system named is OV90. The description is as above. The conditions noted are these: Gynecologic cancer cell panel viability, ATPlite luminescence, 48 h; series mostly up to 57.5 µM. The method in brief:
as §1

In a further assay the test system is PA-1. The description is as above. The conditions noted are these: Gynecologic cancer cell panel viability, ATPlite luminescence, 48 h; series mostly up to 57.5 µM. The method, boiled down: as §1
For another assay, the system named is SKOV3. Described as above. The conditions noted are these: Gynecologic cancer cell panel viability, ATPlite luminescence, 48 h; series mostly up to 57.5 µM. The method, boiled down: as §1
For another assay, the system named is Tov-21-G. Described as above. The conditions noted are these: Gynecologic cancer cell panel viability, ATPlite luminescence, 48 h; series mostly up to 57.5 µM. The method in brief: as §1
The test system of another assay is Tov112D. The assay is described as above. The conditions noted are these: Gynecologic cancer cell panel viability, ATPlite luminescence, 48 h; series mostly up to 57.5 µM. The method, boiled down: as §1
Assay [1] in a line: Drug repurposing screens with cells derived from glioblastoma tumor samples (AID 1345199). Further: on the % scale 0 is the no-effect control and ±100 the full control effect; nearly all actives have a fitted effect of over 40% in size. Particulars: GBM patient neurospheres viability, ATP luminescence, 48 h. The method in brief: (§2)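 Primary testing used CD133+ neurospheres from four GBM patients, seven concentrations, 48 h exposure and ATP-based viability; confirmation added three slower-growing patient lines.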
For assay [2], the target named is Nuclear receptor subfamily 1 group I member 2 (Rattus norvegicus) (UniProt Q9R1A7). Kind of assay: qHTS assay for small molecule activators of the rat pregnane X receptor (rPXR) signaling pathway (AID 651751; call rule not given here; further: 0% is about no effect). Particulars: rPXR reporter cells, luciferase (One-Glo), 24 h.
Assay [3] in a line: qHTS assay for small molecule activators of the human pregnane X receptor (PXR) signaling pathway (AID 720659; call rule not given here; further: 0% is about no effect). (Quantitative high-throughput screening tests each substance at several concentrations.)
A further assay relates to astro. Kind of assay: Drug repurposing screens with cells derived from glioblastoma tumor samples (AID 1345199). Further: on the % scale 0 is the no-effect control and ±100 the full control effect; nearly all actives have a fitted effect of over 40% in size. Particulars: viability, ATP luminescence, 48 h; series mostly up to 45.9 µM. The method, boiled down: as §2
Assay [4] can be described thus: qHTS assay to identify inhibitors of the type 1 interferon - major histocompatibility complex class I in skeletal muscle: Counter screen cell viability and HiBit confirmation (AID 1347412). Further: on the % scale 0 is the no-effect control and ±100 the full control effect; nearly all actives have a fitted effect of over 60% in size. The conditions noted are these: iHSKM muscle cells + IFN-b, HiBiT or CellTiter-Glo, 24 h; Viability; at 45.9 µM (top of the series). The method in brief:
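HLA-B*08:01–HiBiT knock-in immortalized human myoblasts (C25cl48) stimulated with 4.0 ng/ml human IFN-beta and dosed with compound in a 12-point 1:3 titration (top final 46 uM). After 24 hrs at 37 C, HiBiT lytic luminescence or CellTiter Glo ATP read out.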

Where [5] appears, read: at 45.9 µM (top of the series), tumour line B.
Where [6] appears, read: at 45.9 µM (top of the series), tumour line D.
The mark [7] stands for this setting: at 46.1 µM (top of the series), tumour line C.
[8] abbreviates: at 46 µM (top of the series), tumour line A.

Sequence of Nuclear receptor subfamily 1 group I member 2 (Rattus norvegicus) (Q9R1A7 whole entry, looked up): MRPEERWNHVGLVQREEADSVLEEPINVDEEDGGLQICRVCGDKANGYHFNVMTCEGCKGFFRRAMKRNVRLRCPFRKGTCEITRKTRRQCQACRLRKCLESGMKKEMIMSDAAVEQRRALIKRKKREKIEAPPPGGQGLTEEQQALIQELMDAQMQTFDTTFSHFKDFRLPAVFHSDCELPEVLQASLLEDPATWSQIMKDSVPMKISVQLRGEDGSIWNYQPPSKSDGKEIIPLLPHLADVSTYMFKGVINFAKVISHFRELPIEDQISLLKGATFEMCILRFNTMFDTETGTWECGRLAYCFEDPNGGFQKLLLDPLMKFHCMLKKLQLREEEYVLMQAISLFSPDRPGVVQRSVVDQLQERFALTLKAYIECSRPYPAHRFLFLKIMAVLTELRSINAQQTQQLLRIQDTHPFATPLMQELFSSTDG

For the compound `COC(=O)[C@@H]1[C@H]2C[C@H]3c4[nH]c5ccccc5c4CCN3C[C@@H]2CC[C@@H]1O`, the Potency entry with C33A, in the assay with CAOV3, with CASKI, in the assay on Es-2, with HeLa and in the assay on Hek293T was “inactive” each time. Moreover, the Potency entry in the assay on JEG-3, with OV90, in the assay with PA-1, with SKOV3, in the assay on Tov-21-G and with Tov112D was “inactive” throughout. For the same compound, the results for the activity, negative = cell killing in assay [1] (setting [5]), in [1] (setting [6]) and in assay [1] (setting [7]) were 3.23%, 3.82% and -7.31%, respectively.
As for `CCCNC(=O)NS(=O)(=O)c1ccc(Cl)cc1`, the Potency result in the assay with C33A, with CAOV3, in the assay with CASKI, in the assay on Es-2, with HeLa and with Hek293T was “inactive” throughout. The Potency result in the assay with JEG-3, with OV90, with PA-1, in the assay on SKOV3, in the assay with Tov-21-G and in the assay with Tov112D was “inactive” each time. In addition, the activity, negative = cell killing in assay [1] (setting [5]) was -7.96%; in assay [1] (setting [6]) it was 5.01%; in [1] (setting [8]), -11.4%; in assay [1] (setting [7]), -13.2%. Further, in [2], the max response was -5.97% and -1.04%. Besides, the outcome in assay [3] was inactive.
For `COCCOC(=O)C1=C(C)NC2=C(C(=O)CC(c3ccccc3OC)C2)C1c1cccc(O)c1` (stereo not given), the Potency result with C33A, with CAOV3, in the assay on CASKI, in the assay with Es-2, in the assay on Hek293T and in the assay with JEG-3 was “inactive” throughout. Also, the Potency result with OV90, with PA-1, in the assay with Tov-21-G and with Tov112D was “inactive” in each case.
On to `CC(C)(C)c1cc(C(=O)O)c(NC(=O)Nc2ccc3[nH]ncc3c2)s1`, for which the Potency entry in the assay with C33A, with CAOV3, with Es-2, in the assay with HeLa, in the assay on Hek293T and with JEG-3 was “inactive” in each case. The Potency entry in the assay with OV90, in the assay with PA-1, in the assay with SKOV3, in the assay with Tov-21-G and in the assay on Tov112D was “inactive” throughout.
Turning to `O=C(NCCN1CCOCC1)c1ccc(Cl)cc1`, the Potency result in the assay with C33A, in the assay on CAOV3, in the assay on CASKI, in the assay on Es-2, in the assay on HeLa and with Hek293T was “inactive” in each case. In addition, the Potency entry with JEG-3, in the assay with OV90, in the assay on PA-1, in the assay with SKOV3, in the assay on Tov-21-G and in the assay with Tov112D was “inactive” in each case. In the assay on astro, the Potency entry was “inactive”. Further, the activity, negative = cell killing in [1] (setting [5]) was -9.41% and -9.63%; in assay [1] (setting [6]), -2.14% and -10.5%; in assay [1] (setting [7]) it was -17.8% and -11.9%.
Consider `CCn1c(C(=O)N(C2CC2)C2CC2)cc2c3c(ncn3C)c(Nc3cc(C)n(C)n3)nc21`, for which the Potency result in the assay on C33A, in the assay with CAOV3, in the assay with CASKI, with Es-2, in the assay on HeLa and in the assay with Hek293T was “inactive” throughout. For the same compound, the Potency result in the assay on JEG-3, in the assay on OV90, with PA-1, with SKOV3, with Tov-21-G and in the assay on Tov112D was “inactive” in each case.
Take `NC(=O)c1cccc(-c2cc(Nc3ccc(OC(F)(F)F)cc3)ncn2)c1`: the Potency result with C33A, with CAOV3, in the assay with CASKI, with Es-2, in the assay on HeLa and in the assay on Hek293T was “inactive” in each case. The Potency entry with JEG-3, in the assay on OV90, with PA-1, in the assay with SKOV3, in the assay on Tov-21-G and in the assay on Tov112D was “inactive” each time.
With `CC[C@]1(O)C[C@@H]2CN(CCc3c([nH]c4ccccc34)[C@@](C(=O)OC)(c3cc4c(cc3OC)N(C)[C@H]3[C@@](O)(C(=O)OC)[C@H](OC(C)=O)[C@]5(CC)C=CCN6CC[C@]43[C@@H]65)C2)C1`, the Potency in the assay with C33A is 1580 nM (active); in the assay with Es-2, 1.12 µM (active) and 708 nM (active) and 794 nM (active); with HeLa, 316 nM (active) and 1.12 µM (active) and 631 nM (active); in the assay on JEG-3 it was 631 nM (active); with OV90, 11.2 µM (active) and 4.47 µM (active) and 7.94 µM (active); in the assay on PA-1 it was 316 nM (active) and 355 nM (active). Also, the Potency in the assay with Tov-21-G was 316 nM (active) and 447 nM (active) and 631 nM (active); in the assay on Tov112D, 158 nM (active) and 316 nM (active). In the assay with CAOV3, the Potency result was “inactive”.
For the compound `COc1ccc2c(Oc3ccc(NC(=O)c4c(C)n(CC(C)(C)O)n(-c5ccccc5)c4=O)nc3)ccnc2c1`, the Potency result in the assay on C33A, in the assay on CAOV3, with CASKI, with Es-2, in the assay on HeLa and in the assay with Hek293T was “inactive” each time. Also, the Potency entry with JEG-3, in the assay with OV90 and in the assay with Tov112D was “inactive” throughout. Besides, the Potency in the assay on PA-1 was 31.6 µM (active).
For the compound `NC(N)=Nc1nc(CSCC/C(N)=N/S(N)(=O)=O)cs1`, the Potency entry with C33A, in the assay with CAOV3, with CASKI, in the assay on Es-2, in the assay on HeLa and with Hek293T was “inactive” in each case. Further, the Potency result with JEG-3, in the assay with OV90, with PA-1, in the assay with SKOV3, in the assay with Tov-21-G and in the assay with Tov112D was “inactive” throughout. The activity, negative = cell killing in [1] (setting [5]) was -1.53%; in assay [1] (setting [6]), -7.06%; in assay [1] (setting [8]) it was -13.8%; in assay [1] (setting [7]) it was -8.17%.
For the compound `CCN(CC)C(=O)c1ccc(O)c(OC)c1`, the Potency entry with C33A, with CAOV3, with CASKI, in the assay with Es-2, in the assay on HeLa and in the assay with Hek293T was “inactive” throughout. Further, the Potency entry with JEG-3, in the assay with OV90, with PA-1, in the assay on SKOV3, in the assay with Tov-21-G and with Tov112D was “inactive” each time. Moreover, in the assay with astro, the Potency entry is “inactive”. Besides, the activity, negative = cell killing in assay [1] (at 20 µM (top of the series), tumour line C) was -17.1%; in assay [1] (at 21.2 µM (top of the series), tumour line B), -3.79%; in [1] (at 21.2 µM (top of the series), tumour line D) it was 8.85%; in assay [1] (at 21.3 µM (top of the series), tumour line A), -7.96%; in [1] (setting [5]) it was -9.11%; in assay [1] (setting [6]) it was 5.23%. The figures for the activity, negative = cell killing in assay [1] (setting [8]) and in assay [1] (setting [7]) were -18.7% and -18.9%, respectively.
`Cc1cccc(C)c1OCC(C)N` (stereo not given): the Potency result with C33A, in the assay on CAOV3, in the assay with CASKI, in the assay with Es-2, in the assay on HeLa and in the assay on Hek293T was “inactive” each time. Besides, the Potency entry in the assay with JEG-3, in the assay with OV90, with PA-1, in the assay on Tov-21-G and in the assay on Tov112D was “inactive” throughout. Further, the activity, negative = cell killing was -9.46% in assay [1] (setting [5]), 4.9% in assay [1] (setting [6]) and 3.32% in assay [1] (setting [7]).
Regarding `CCS(=O)(=O)N1CC(CC#N)(n2cc(-c3ncnc4[nH]ccc34)cn2)C1`, the Potency result with C33A, with CAOV3, in the assay on CASKI, with Es-2, with HeLa and in the assay on Hek293T was “inactive” throughout. Also, the Potency entry in the assay on JEG-3, in the assay with OV90, with PA-1 and with Tov112D was “inactive” each time. In addition, in [4], the activity change, negative = inhibition is -4.12%.
